What all share (assay): NCI-60 one-dose screen, 48 h (100 = growth as untreated, 0 = no growth, -100 = all killed)
One assay has as its system HCT-15 colon. To be noted: 10 µM unless noted.
Another assay has as its system HT29 colon. Conditions: 10 µM unless noted.
The next assay deals with SNB-75 CNS. To be noted: 10 µM unless noted.
The subject of the next assay is SNB-19 CNS. Conditions: 10 µM unless noted.
The next assay has as its system U251 CNS. Conditions: 10 µM unless noted.
A further assay has as its system PC-3 prostate. Conditions: 10 µM unless noted.
Another assay has as its system SK-MEL-5 melanoma. To be noted: 10 µM unless noted.
Another assay has as its system UACC-62 melanoma.
A further assay relates to LOX IMVI melanoma. Conditions: 10 µM.
The subject of another assay is SK-MEL-28 melanoma. Conditions: 10 µM unless noted.

Several values for one entry are separate records, joined by “and”; a condition that tells them apart may be missing. Identical values can stand only once. Compounds without any hit were thinned out: in the full panel of roughly 83,000, 20% have a hit.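 Single-concentration screen, 48 h exposure, 96-well plates. Endpoint: percent growth. Below 10 = active.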 Unmarked numbers belong to inactive results. Activity calls are given as the source filed them.

Turning to `CCCc1cc(=O)oc2c3c(c4c(c12)OC(C)(C)CC4)OC(C)[C@H](C)[C@@H]3O` (some centres not stated), the growth with HCT-15 colon was 55.5%; in the assay with HT29 colon, 58.8%; with SNB-75 CNS, 91.5%; in the assay on SNB-19 CNS, 94.4%; with U251 CNS, 75.1%; in the assay with PC-3 prostate it was 42.7%. The growth was 86.9% in the assay with SK-MEL-5 melanoma, 68.9% with UACC-62 melanoma (10 µM unless noted), 83.1% in the assay on LOX IMVI melanoma and 93.1% in the assay with SK-MEL-28 melanoma.

Take `COc1cc2c(c(OC)c1OC)-c1ccc(NCc3ccccc3)c(=O)cc1[C@@H](NC(C)=O)CC2`: the growth in the assay on HCT-15 colon was 11.5%; with HT29 colon, -8.12% (active); in the assay on SNB-75 CNS it was 32.9%; in the assay with SNB-19 CNS, 64.2%; in the assay on U251 CNS, 19%; in the assay with PC-3 prostate it was 21.8%. For the same compound, the growth with SK-MEL-5 melanoma is -25% (active); with UACC-62 melanoma (10 µM unless noted) it was 24.9%; in the assay with LOX IMVI melanoma it was 21.2%; with SK-MEL-28 melanoma, 42.2%.

`COC1=CC(=O)c2c(O)c3c(c(O)c2C1=O)CC(C)(O)OC3` (configuration not stated): the growth in the assay on HCT-15 colon is 0.909% (active); in the assay with HT29 colon, -10.8% (active); in the assay on SNB-75 CNS, 41.8%; in the assay on SNB-19 CNS it was 7.01% (active); in the assay on U251 CNS it was 17.3%; in the assay on PC-3 prostate, 8.93% (active). For the same compound, the results for the growth in the assay on SK-MEL-5 melanoma, in the assay on UACC-62 melanoma (10 µM unless noted) and in the assay on LOX IMVI melanoma were -92.4% (active), -14.2% (active) and 11.4%, respectively.

Turning to `CC(C)=CCCC(C)C1=C(O)C(=O)C(C)=CC1=O` (configuration not stated), the growth in the assay with HCT-15 colon was 1.72% (active); in the assay with HT29 colon, 83.6%; in the assay on SNB-75 CNS, 113%; with SNB-19 CNS, 98.7%; in the assay on U251 CNS it was 81.3%; with PC-3 prostate it was 90.8%. In addition, the growth in the assay with SK-MEL-5 melanoma was 88.7%; in the assay with UACC-62 melanoma (10 µM) it was 103%; in the assay with UACC-62 melanoma (100 µM), -98.4% (active) and -93.3% (active); in the assay on LOX IMVI melanoma, 59.1%.

On to `O=C(c1ccccc1)C(Br)[N+](=O)[O-]` (configuration not stated), for which the growth in the assay on HCT-15 colon is 78.1%; in the assay on HT29 colon, 90.5%; with SNB-75 CNS it was 86.3%; with SNB-19 CNS, 102%; in the assay on U251 CNS it was 84.2%; in the assay with PC-3 prostate it was 89.4%. Further, the growth with SK-MEL-5 melanoma is 102%; in the assay on UACC-62 melanoma (10 µM unless noted) it was 89.8%; in the assay on LOX IMVI melanoma it was 80.5%; with SK-MEL-28 melanoma it was 106%.

As to `CCCCCCCCCCCC[N+]1(CCCCCCCCCCCC)CCCC(C)C1` (configuration not stated), the growth was -55.6% (active) in the assay on HCT-15 colon; -91.8% (active) with HT29 colon; -88.3% (active) in the assay with SNB-75 CNS; -96.5% (active) with SNB-19 CNS; -61% (active) in the assay with U251 CNS; -93.7% (active) in the assay with PC-3 prostate. For the same compound, the growth is -100% (active) in the assay on SK-MEL-5 melanoma, -77.9% (active) with UACC-62 melanoma (10 µM unless noted), -80% (active) in the assay with LOX IMVI melanoma and -91.2% (active) with SK-MEL-28 melanoma.

On to `O=C1c2ccccc2Cc2cccc(Cl)c21`, for which the growth is 97.4% in the assay with HCT-15 colon; 87.7% in the assay on HT29 colon; 117% with SNB-75 CNS; 100% in the assay with SNB-19 CNS; 101% in the assay with U251 CNS; 92.9% with PC-3 prostate. Besides, the growth was 96.2% in the assay on SK-MEL-5 melanoma, 98.9% with UACC-62 melanoma (10 µM unless noted), 93.9% with LOX IMVI melanoma and 101% with SK-MEL-28 melanoma.

Turning to `CCCCCCCCCCCC[n+]1ccc2ccccc2c1`, the growth in the assay with HCT-15 colon was 25%; with HT29 colon, 0.914% (active); in the assay with SNB-75 CNS, -21% (active); with SNB-19 CNS it was -19.8% (active); in the assay on U251 CNS, -53.5% (active); in the assay with PC-3 prostate, -34.1% (active). In addition, the growth was -93.7% (active) with SK-MEL-5 melanoma, -62.1% (active) in the assay with UACC-62 melanoma (10 µM unless noted), -75% (active) with LOX IMVI melanoma and -28.6% (active) with SK-MEL-28 melanoma.

On to `CCOc1ccc2c(c1)/C(=C\C=C\C1CC(C)C3CC(OCC)CCC3N1CC)CC(C)N2CC` (configuration not stated), for which the growth with HCT-15 colon is 17.8%; in the assay with HT29 colon, -33.4% (active); in the assay with SNB-75 CNS it was -0.249% (active); in the assay on SNB-19 CNS it was 22.2%; with U251 CNS, 6.59% (active); with PC-3 prostate, 3.32% (active). The growth in the assay on SK-MEL-5 melanoma is -86.3% (active); with UACC-62 melanoma (10 µM unless noted), 32.5%; in the assay on LOX IMVI melanoma, 16.3%; in the assay with SK-MEL-28 melanoma, 22.8%.

Regarding `CC1(C)OC2C(COC(c3ccccc3)(c3ccccc3)c3ccccc3)OC(c3c[nH]c4c(N)ncnc34)C2O1` (configuration not stated), the growth was 55.3% in the assay on HCT-15 colon; 46.4% with HT29 colon; 61.9% in the assay on SNB-75 CNS; 66.1% in the assay on SNB-19 CNS; 56.7% in the assay with U251 CNS; 25% in the assay on PC-3 prostate. The growth is 60.8% in the assay on SK-MEL-5 melanoma, 65.2% in the assay on UACC-62 melanoma (10 µM unless noted), 54.8% in the assay on LOX IMVI melanoma and 66.8% in the assay on SK-MEL-28 melanoma.

`O=C(OC12CC3CC(CC(C3)C1)C2)c1ccc(NCc2cc(O)ccc2O)cc1`: the growth in the assay with HCT-15 colon is -41.9% (active); in the assay with HT29 colon, -19% (active); in the assay on SNB-75 CNS, -39.5% (active); with SNB-19 CNS it was 5.17% (active); with U251 CNS it was -64.5% (active); in the assay on PC-3 prostate, -16.5% (active). Besides, the growth with SK-MEL-5 melanoma was -95.9% (active); in the assay with UACC-62 melanoma (10 µM unless noted) it was -73.4% (active); in the assay with LOX IMVI melanoma, -68.7% (active).

Consider `CCC(C)(O)Cc1ccc(Cl)cc1` (configuration not stated), for which the growth in the assay with HCT-15 colon is 103%; with HT29 colon, 103%; with SNB-75 CNS, 88.2%; with SNB-19 CNS it was 102%; with U251 CNS it was 101%; with PC-3 prostate, 94.5%. Also, the growth in the assay with SK-MEL-5 melanoma was 91.6%; in the assay on UACC-62 melanoma (10 µM unless noted) it was 101%; with LOX IMVI melanoma, 103%; in the assay with SK-MEL-28 melanoma it was 112%.

For the compound `Oc1c(Cl)cc(Cl)cc1C(c1cc(Cl)cc(Cl)c1O)C(Cl)(Cl)Cl`, the growth in the assay with HCT-15 colon is 2.87% (active); with HT29 colon, 7.53% (active); in the assay with SNB-75 CNS it was -7.64% (active); in the assay with SNB-19 CNS, 19.2%; in the assay with U251 CNS, 4.24% (active); in the assay on PC-3 prostate, -7.63% (active). Also, the growth in the assay with SK-MEL-5 melanoma was -38.8% (active); in the assay on UACC-62 melanoma (10 µM unless noted), 11.8%; in the assay with LOX IMVI melanoma, 0.701% (active); with SK-MEL-28 melanoma, 30.4%.

Take `Cc1ccc(N2C(=O)C=CC2=O)cc1`: the growth with HCT-15 colon is 114%; in the assay on HT29 colon, 96.3%; with SNB-75 CNS, 89.6%; in the assay on SNB-19 CNS it was 95.4%; in the assay with U251 CNS, 102%; with PC-3 prostate, 97.4%. Moreover, the growth in the assay on SK-MEL-5 melanoma was 91.2%; in the assay on UACC-62 melanoma (10 µM unless noted), 104%; in the assay with LOX IMVI melanoma, 97.7%; in the assay on SK-MEL-28 melanoma, 112%.

Consider `CN1CCC(CN2c3ccccc3Sc3ccccc32)C1` (configuration not stated), for which the growth in the assay on HCT-15 colon was 83.9%; with HT29 colon it was 45.8%; in the assay with SNB-75 CNS it was 57.7%; in the assay with SNB-19 CNS, 98.1%; in the assay on U251 CNS, 91.1%; in the assay with PC-3 prostate it was 63.6%. The growth was 76.6% in the assay on SK-MEL-5 melanoma, 90.4% in the assay with UACC-62 melanoma (10 µM unless noted) and 76.5% in the assay with LOX IMVI melanoma.

These data come from PubChem BioAssay (NCI).
